# Most compounds without a hit are left out; they make up all but 10% or so of the library.
# GLS inhibitor = blocks human kidney-isoform glutaminase activity; GLS enzymatic activity, qHTS titration; Potency, µM (top dose mostly 45.5 µM), most hits filed as inhibitors; hit rate 0.21% among 410,000; AID 624170
# Target sequence (O94925 whole entry, looked up, canonical isoform): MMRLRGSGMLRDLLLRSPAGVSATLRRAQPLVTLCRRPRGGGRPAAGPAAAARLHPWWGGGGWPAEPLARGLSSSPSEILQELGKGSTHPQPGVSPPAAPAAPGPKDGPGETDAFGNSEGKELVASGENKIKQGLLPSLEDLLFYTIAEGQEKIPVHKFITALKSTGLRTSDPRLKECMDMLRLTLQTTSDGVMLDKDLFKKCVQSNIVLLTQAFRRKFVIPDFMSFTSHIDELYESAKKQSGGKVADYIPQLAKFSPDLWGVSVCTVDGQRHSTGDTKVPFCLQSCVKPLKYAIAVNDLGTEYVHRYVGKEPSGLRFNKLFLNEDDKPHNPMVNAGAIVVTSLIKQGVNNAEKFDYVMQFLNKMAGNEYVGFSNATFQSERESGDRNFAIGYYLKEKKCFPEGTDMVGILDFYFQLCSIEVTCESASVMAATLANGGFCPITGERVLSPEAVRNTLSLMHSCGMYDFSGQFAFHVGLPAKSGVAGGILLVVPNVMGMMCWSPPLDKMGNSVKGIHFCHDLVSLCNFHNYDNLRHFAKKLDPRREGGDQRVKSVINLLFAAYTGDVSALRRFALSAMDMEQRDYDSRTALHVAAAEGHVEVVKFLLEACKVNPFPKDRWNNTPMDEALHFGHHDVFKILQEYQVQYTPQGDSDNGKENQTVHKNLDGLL
#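 Human kidney-isoform GLS in 45 mM KH2PO4 pH 8.2, 0.02% Tween-20, with compound, started with 1mM L-Glutamine (added stock). Glutamate oxidase/HRP/Amplex red coupled fluorescence read at start and after 30 min at RT.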
# G9a inh = blocks human histone lysine methyltransferase G9a | hit rate 8.8% among 350,000 | Q96KQ7 | Potency, µM (highest dose often 102 µM), actives largely listed as inhibitors | G9a H3K9 monomethylation, AlphaScreen, 2 h; further: nearly all actives have a fitted effect of over 75% in size
#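 Enzyme 20 nM + cpd, 15 min RT; add b-H3K9 pep 500 nM / SAM 20 uM; 2 h RT; anti-H3K9me1 Ab 0.5 ug/mL + SA donor / anti-rabbit acceptor beads 20 ug/mL each, 10 min; AlphaScreen read.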
# JMJD2A Tudor = JMJD2A Tudor domain (human) inhibition; Potency, µM (top dose mostly 114 µM), hits mostly inhibitors; O75164; AID 504339; AlphaScreen JMJD2A-Tudor / H3K4me3 peptide binding; hit rate 4.4% among 390,000; further: nearly all actives have a fitted effect of over 50% in size
# HP1b binding inh = inhibitors of HP1-beta chromodomain binding to methylated histone tails. P83916. AlphaScreen HP1-beta / biotin-H3K9me3 peptide binding. Potency, µM (top dose mostly 114 µM), hits mostly inhibitors. hit rate 0.56% among 390,000; further: nearly all actives have a fitted effect of over 70% in size
#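 Compound inhibition of the preformed complex between 50 nM HP1-beta and 50 nM biotinylated H3K9me3 peptide was read by AlphaScreen. Buffer was PBS pH 7.4 with 0.01% Tween-20. Incubations ran 30 min at room temperature, with 10 ug/mL donor/acceptor beads.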
# BAZ2B inh = blocks human BAZ2B; AlphaScreen BAZ2B-H3K14Ac peptide displacement; Potency, µM (titrated, usually from 114 µM), actives largely listed as inhibitors; hit rate 4.4% among 360,000; further: nearly all actives have a fitted effect of over 60% in size
#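 Compounds, titrated to a top concentration of 110 uM, were incubated 30 min at room temperature with preformed BAZ2B/acetyl-K14 H3 peptide complex (50 nM each). Proximity signal was measured by AlphaScreen after 20 min with beads.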
# Numbers stand for hits; i = inactive; ? = inconclusive; nt = not tested or not shown; ! = repeats disagree; [ ] = remark or other dose. The call rests on the fitted dose curve; in most records, active means well fitted curve in the direction sought with a large enough effect; inconclusive means small, poorly fitted or top-dose-only effect, or another doubt; inactive means no such curve, though single readings can be large; an effect the other way counts as inactive or inconclusive.
SMILES,GLS inhibitor,G9a inh,JMJD2A Tudor,HP1b binding inh,BAZ2B inh
CCSc1nnc(CNC(=O)C23CC4CC(CC(C4)C2)C3)n1Cc1ccccc1,i,32µM,?,i,i
COc1ccc(NC(=O)c2ccc(-c3ccc(-c4noc(C)n4)cc3C)cc2)cc1OCCN(C)C,nt,15.8µM,nt,nt,nt
Cc1ccc(CN2CCN(Cc3cccn3-c3ccccn3)CC2CCO)o1 (centres undefined),i,nt,i,i,i
Cc1cnc(NC(=O)c2cccc(S(=O)(=O)N3CCOCC3)c2)s1,i,7.1µM,i,i,i
CCOC(=O)CCc1c(C)nc(SCc2ccc(C(=O)O)cc2)c(C#N)c1C,i,i,i,i,i
CC(NO)C(C)(C)NO (centres undefined),i,?,40µM,?,i
CC1(C)NC(=O)N(CCOCCSc2ccccc2)C1=O,i,i[12.7 µM],i,i,i
CCC(=O)N(Cc1cc(=O)[nH]c2ccccc12)c1cccc(C)c1,i,10µM,79µM,i,i
CN1CCCCc2c1nc1c(c2N)CCCC1,i,?,1.8µM,?,?
CC(=O)O[C@H]1C[C@@H]2CCC3C(CC[C@@]4(C)[C@H]3C[C@H]([N+]3(C)CCCCC3)[C@@H]4OC(C)=O)[C@@]2(C)C[C@@H]1[N+]1(C)CCCCC1 (some centres undefined),nt,i[12.7 µM],nt,nt,nt
O=C(CN1CCCC1)NC(c1ccccc1)c1ccccc1,i,10µM,1.41µM,?,i[0.457 µM]
O=C(CSc1nnc(-c2ccc(Cl)cc2)n1CC1CCCO1)NC1CCS(=O)(=O)C1 (centres undefined),i,i,i,i,i
CCNC(=O)NC(=O)COc1ccccc1C#N,i,i,i,i,i
O=C(CCc1nnc(Cc2ccc3c(c2)OCO3)o1)NCc1nc2ccccc2s1,i,45µM,i,i,i
COc1ccc(Cn2c(-c3ccco3)nc3oc4cc(OC)ccc4c(=O)c3c2=O)cc1,i,50µM,i,i,i
Cc1cc2nc3ccc(=[N+](C)C)cc-3sc2cc1N,i,nt,?,i,35µM
COc1ccc(OC)c(-c2cc(C(=O)N/N=C(\C)c3cccnc3)c3ccccc3n2)c1,i,nt,i,i,i
O=C1N/C(=C/c2ccc(N3CCOCC3)o2)C(=O)N1c1ccccc1,i,10µM,?,i,i
O=C(CN1C(=O)C(=O)c2ccccc21)c1ccccc1,i,i,i,i,i
CC(C)(C)c1csc(NC(=O)Cn2c(=O)oc3ccccc32)n1,i,11µM,i,i,i
COC(=O)c1c(-c2ccc(C)cc2)csc1NC(=S)NC(=O)c1cc(OC)cc(OC)c1,i,25µM,i,i,?
CS(=O)(=O)N1CCN(c2ccccc2NC(=S)NC(=O)c2cccs2)CC1,i,i,i[11.4 µM],i,?
CCC(Sc1ccc2nnc(-c3ccc(OC)c(OC)c3)n2n1)C(=O)O (centres undefined),i,7.9µM,i,i,i
Cc1cccc(Nc2nc(-c3ccccn3)cs2)n1,i,?,?,i,20µM
Cc1c(Cl)cccc1-c1ccc(C(=O)N2CCN(c3ccc([N+](=O)[O-])cc3)CC2)o1,i,?,i,i,i
SMILES,GLS inhibitor,G9a inh,JMJD2A Tudor,HP1b binding inh,BAZ2B inh
C=CCNc1nc(NCCO)nc(N2CCCC2)n1,i,i,i,i,i
Fc1ccc2c(c1)C(c1ccc(N3CCOCC3)cc1)=NNC(c1cccs1)=N2,i,20µM,25µM,i,35µM
COc1cc(Nc2nc(-c3ccccc3)c3cc(C)ccc3n2)cc(OC)c1OC,i,40µM,?,i,?
Cc1cc(Cl)cc(C)c1OCCCCN1CCOCC1,i,?,i,i,i
CC(C)(C)c1ccc(C(=O)Nc2ncn[nH]2)cc1,i,?,i,i,?
NC(=O)Cc1nc(-c2ccc(F)cc2)cs1,i,22µM,i,i,i
CCC(=O)OCCNc1cc(Sc2nc3ccccc3[nH]2)c2nonc2c1[N+](=O)[O-],?,8.91µM,79.4µM,?,i
O=C(CN1CCN(c2ccccc2O)CC1)NC(c1ccccc1)c1ccccc1,i,i,?,i,i
CN(c1ccccc1C(=O)NCc1ccco1)S(C)(=O)=O,?,i[12.7 µM],i,i,?
O=C(c1cc2nc(-c3ccccc3)cc(C(F)(F)F)n2n1)N1CCN2CCCC2C1 (centres undefined),i,i,i,i,i
CC1(C)C(=O)N(c2ccccc2Cl)C(=O)c2ccccc21,i,79µM,i,i,i
O=C(NCCN1CCOCC1)c1ccc([N+](=O)[O-])cc1[N+](=O)[O-],i,i,i,i,i
CCOC(=O)c1cnc2nc(C(F)(F)F)[nH]n2c1=O,i,?,i,i,?
Cc1nnc(NC(=O)C2CCCO2)s1 (centres undefined),i,8.91µM,i,i,i
COC(=O)c1ccc(NC(=O)CCS(=O)(=O)c2ccc(Br)cc2)cc1,i,56µM!,i,i,56µM!
COC(=O)C1CCN(C(=O)C(C)Oc2ccc(Cl)cc2Cl)CC1 (centres undefined),i,i,i,i,i
COc1ccc(-n2c(Cc3cc(=O)[nH]c(=O)[nH]3)nnc2SCc2ccccc2)cc1,i,?,i,i,i
CCO/C=C1\C(=O)N(c2ccccc2)C(=O)c2ccccc21,i,25µM,i,i,?
COC1=C(Nc2ccccc2)C(=O)c2ccccc2C1=O,i,11.2µM,14.1µM,35.5µM,14.1µM
Cc1sc(NC(=O)C2=COCCO2)nc1-c1ccc(Br)cc1,i,i[0.501 µM],i,i,i
COC(=O)c1c(NC(=O)c2nc(SCc3cccc(C)c3)ncc2Cl)sc2c1CCCC2,i,i,i,i,i
C[n+]1ccccc1/C=C/c1ccc2ncccc2c1,i,nt,i,i,?
COc1ccc(NC(=S)N2c3ccccc3CC2C)cc1OC (centres undefined),i,50µM,i,i,i
CC1CCN(Cc2c(C(=O)O)nnn2-c2nonc2N)CC1,i,50µM,i,i,?
CC(=O)N/C(=C/c1ccc2c(c1)OCO2)C(=O)NCc1ccccc1,i,nt,i,i,i
O=C(NCCCn1ccnc1)/C(=C/c1ccc(F)cc1)NC(=O)c1ccccc1,i,i,i,i,71µM
Clc1ccc(-c2csc(N/N=C/c3ccco3)n2)cc1,?,nt,?,i,35µM
COc1ccc(S(=O)(=O)N2CCOCC2)cc1NC(=O)CSc1nnc(N)s1,i,45µM,i,i,i

# Compound activity deposited in PubChem by National Center for Advancing Translational Sciences (NCATS).
